Screens (PubChem BioAssay)
A selection: hits, their analogues and other compounds. The true share with any hit is near 11%.
Vaccinia mCherry = inhibitors of vaccinia virus infection (mCherry reporter signal) | Vaccinia virus mCherry reporter infection, fluorescence | Potency, µM (series often up to 36.5 µM), actives largely listed as inhibitors | hit rate 0.63% among 310,000 | AID 720579; calls by dose curve; tested in A549 cells; further: nearly all actives have a fitted effect of over 35% in size
Pf growth 96h = P. falciparum growth inhibition at 96 hour, primary screen for plastid delayed-death inhibitors | P. falciparum luciferase reporter growth, 96 h | Potency, µM (doses to about 28.7 µM), hits mostly inhibitors | hit rate 6.9% among 320,000 | AID 504834
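P. falciparum expressing integrated firefly luciferase grown in erythrocytes (2% hematocrit, 0.05% parasitemia final) with compounds for 96 hours at 37 C, 5% CO2. Growth inhibition read as loss of luminescence after adding luciferase detection reagent.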
NS1 inh = blocks influenza NS1 protein function | Potency, µM (series often up to 46.1 µM) | AID 2326 | hit rate 0.4% among 270,000; calls by dose curve; further: actives are rising curves; nearly all actives have a fitted effect of over 50% in size
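OD600 was taken as the measure of yeast growth restored by compound in an NS1-expressing S. cerevisiae strain. Cells had been washed out of glucose medium and diluted 1:100 into galactose -URA medium, pH 6.0.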
VACV Venus inh = inhibitors of vaccinia virus (Venus reporter); Potency, µM (doses to about 36.5 µM), hits mostly inhibitors; Vaccinia virus Venus reporter expression, fluorescence; hit rate 0.46% among 330,000; calls by dose curve; tested in A549 cells; further: nearly all actives have a fitted effect of over 30% in size
HCV inhibitor = inhibitors of hepatitis C virus infection; Potency, µM (top dose mostly 41.8 µM), hits mostly inhibitors; hit rate 3.4% among 340,000; Huh7.5.1 HCVcc-Cre infection, luciferase reporter, 44 h
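Compounds are dispensed onto cells plated 4 h earlier at 1,000 per well, with HCVcc-Cre virus (about 0.5 moi) added next. Following 44 h of culture, luminescent signal is measured for 15 sec after 15 min with substrate at room temperature.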
Pf growth 48h = inhibits P. falciparum growth in the first generation, 48 h | P. falciparum luciferase growth in erythrocytes, 48 h | Potency, µM (doses to about 28.7 µM), hits mostly inhibitors | hit rate 5.9% among 310,000 | AID 504832
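Luciferase-expressing parasites in RBCs, 2% Hct / 0.1% parasitemia final; RPMI 1640 + 0.5% Albumax; 37 C, 5% CO2, one generation; luminescence read-out, lower signal = inhibition.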
HCV inh confirm = HCV inhibition, cherry-pick confirmation; Potency, µM (series often up to 41.8 µM), hits mostly inhibitors; HCVcc-Cre infectious virus cell assay, luciferase, inhibition; hit rate 78% among 640; AID 720575; shares compounds with HCV inhibitor; further: nearly all actives have a fitted effect of over 80% in size
HCV host tox = toxic to HCV host cells, flagging false HCV inhibitors. shares compounds with HCV inhibitor. HCV host cell line cytotoxicity counterscreen. Potency, µM (top dose mostly 41.8 µM), usual class: inhibitors. hit rate 22% among 640;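 further: 44 h compound exposure; nearly all actives have a fitted effect of over 55% in size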
Numbers stand for hits; i = inactive; ? = inconclusive; nt = not tested or not shown; [ ] = another dose, or the depositor's remark. Unless noted, the call rests on the fitted dose curve; in most records, active means well fitted curve in the direction sought with a large enough effect; inconclusive means small, poorly fitted or top-dose-only effect, or another doubt; inactive means no such curve, though single readings can be large; an effect the other way counts as inactive or inconclusive.

SMILES	Vaccinia mCherry	Pf growth 96h	NS1 inh	VACV Venus inh	HCV inhibitor	Pf growth 48h	HCV inh confirm	HCV host tox
CCOc1ccc(C(C)=O)cc1COc1ccc(-n2cnnn2)cc1	nt	i	i	i	2.8µM	i	0.31µM	i
Cc1cc(/C=C2\SC(=S)N(C)C2=O)c(C)n1-c1cccc(O)c1	?	i	i	i	4.5µM	i	25µM	25µM
Clc1ccc2c(c1)C(c1ccccc1Cl)=NCc1nnc(N3CCN(CCSc4ccccc4)CC3)n1-2	i	i	i	i	i	i	nt	nt
CC(Sc1nnc(COc2ccccc2)n1Cc1ccccc1)C(=O)O (stereo unspecified)	i	i	i	i	i	i	nt	nt
O=C(C1CCC(Cn2c(=S)[nH]c3ccccc3c2=O)CC1)N1CCOCC1 (stereo unspecified)	nt	i	i	nt	i	i	nt	nt
COc1ccc(Cl)cc1NC(=O)CNCC(c1ccccc1)N(C)C (stereo unspecified)	i	i	i	i	i	i	nt	nt
COc1ccc(-n2c(N)cc(=O)nc2SCC(=O)N2CCN(c3ccccc3)CC2)cc1	i	?	i	i	i	i	nt	nt
O=C1NC(=O)C(CCc2ccncc2)(Cc2ccc3c(c2)OCO3)C(=O)N1CCc1ccccc1 (stereo unspecified)	nt	?	i	nt	i	nt	nt	nt
CCN1C(=O)/C(=C\c2cccs2)C(C(=O)OC)=C1C	nt	?	i	i	4µM	nt	?	?
Cc1ccc(NC(=O)CCC2CC(C)(C)OC2=O)cc1 (stereo unspecified)	i	i	nt	i	3.98µM	i	i	i
O=C(Nc1cccc2c1CCCC2)c1cc(C2CCCCN2C(=O)c2cccs2)on1 (stereo unspecified)	i	nt	nt	i	nt	nt	nt	nt
Cc1c(C(=O)N/N=C/C(C)C)[nH]c2ccc([N+](=O)[O-])cc12	i	i	i	i	i	i	nt	nt
Cc1noc(C)c1CC(=O)NC1CC(C)(C)Cc2c1cnn2-c1ccccc1 (stereo unspecified)	i	i	i	i	?	i	nt	nt
CN(C)C1=NC[C@H](Cc2ccccc2)N1CCc1cccc(F)c1	i	?	nt	i	i	?	nt	nt
O=C(Nc1nc(-c2ccc(Cl)s2)cs1)c1ccncc1	i	10µM	i	i	?	i	6.3µM	?
COc1ccccc1Oc1nc(-c2ccccc2)cc(C)c1S(C)(=O)=O	nt	i	i	i	?	i	nt	nt
CCn1c2c(c(=N)c3ccccc31)CCC2	i	?	i	i	8.9µM	?	25µM	?
CCN(C(=O)COC(=O)CCOc1ccccc1C)c1c(N)n(Cc2ccccc2)c(=O)[nH]c1=O	nt	nt	nt	nt	i	nt	nt	nt
CCOc1ccc2c(C)nc(NC3=NC(C)(C)C=C(C)N3)nc2c1	i	12µM	i	?	5µM	10µM	7µM	?
COc1cc(C(=O)c2nccc3cc(OC)c(OC)cc23)c([N+](=O)[O-])cc1OC	i	?	nt	i	?	?	nt	nt
CCOc1ccc(C(=O)C(CCC(CN(C)C)C(=O)c2ccc(OCC)cc2)CN(C)C)cc1 (stereo unspecified)	nt	?	i	nt	3.2µM	?	7.9µM	7.9µM
CC(=O)Nc1ccc(NC2=C(Cl)C(=O)c3ccccc3C2=O)cc1	?	i	nt	?	3.16µM	i	25µM	22.3µM
O=c1c2c([nH]c3ccccc13)CCC2	nt	i	i	nt	i	?	nt	nt
O=C(OCC(=O)c1c[nH]c2ccccc12)C1=COCCO1	nt	i	i	nt	i	i	nt	nt
COc1cc(OC)c(NC(=O)c2cccc(F)c2)cc1Cl	i	i	i	i	?	i	?	i
SMILES	Vaccinia mCherry	Pf growth 96h	NS1 inh	VACV Venus inh	HCV inhibitor	Pf growth 48h	HCV inh confirm	HCV host tox
O=C1c2ccccc2C(Nc2ccc(S(=O)(=O)N3CCCCC3)cc2)N1c1ccccn1 (stereo unspecified)	i	?	i	i	i	?	nt	nt
CCOC(=O)c1cc2n(c1/N=C/N(C)C)-c1ccccc1C2=O	i	?	i	i	?	nt	?	i
CCCc1ccc(C2C3=C(CC(C)(C)CC3=O)NC3=C2C(=O)c2ccccc23)cc1 (stereo unspecified)	i	3.29µM	?	?	2.24µM	9.28µM	11.2µM	?
COc1ccc(S(=O)(=O)N(C)C)cc1NC(=O)C1CCN(c2ncnc3sc(C)c(C)c23)CC1	nt	nt	nt	nt	8.91µM	nt	8.87µM	?
CCOC(=O)c1cc(-c2ccco2)nc2c1c(C)nn2CCC#N	nt	?	i	?	?	8.3µM	?	i
c1ccc2c(c1)[nH]c1c(N3CCCC3)ncnc12	nt	2.6µM	i	?	8.9µM	?	7µM	16µM
CN(C)S(=O)(=O)c1ccccc1C#N	i	i	i	i	i	i	nt	nt
CC(NC(=O)CCC(=O)NC(C)C1COc2ccccc2O1)C1COc2ccccc2O1 (stereo unspecified)	nt	i	i	i	?	i	nt	nt
O=C(Nc1ccc([N+](=O)[O-])cc1)Nc1ccc(OC(F)F)c(Cl)c1	?	i	i	8.9µM	?	1.9µM	7µM	8.9µM
COc1ccc(-c2cc(C)no2)cc1S(=O)(=O)N1CCN(c2ccc([N+](=O)[O-])cc2)CC1	nt	?	i	nt	3.98µM	?	8.87µM	25µM
CCN1CCN(CCCOc2ccc(-c3ccccc3)cc2)CC1	i	i	i	i	2.8µM	i	14µM	i
CC(C)N(CCO)Cc1nc(N2CCOCC2)c2cc(Cl)ccc2n1	i	nt	nt	i	nt	nt	nt	nt
Cc1ccc2nc(N3CCN(c4cccc(C)c4C)CC3)c3nncn3c2c1	i	nt	nt	i	nt	nt	nt	nt
COc1ccc(NC(=O)C(=O)c2cn(CC(=O)N3CCCC3)c3ccccc23)cc1OC	i	?	i	i	?	i	nt	nt
O=c1[nH]c(Cc2ccccc2)nc2ccccc12	i	i	i	i	i	i	nt	nt
O=S(=O)(c1ccccc1)c1nnn2c1nc(NC1CCN(Cc3ccccc3)CC1)c1ccccc12	nt	?	i	nt	8.91µM	?	14.1µM	i
CC1=C(C)/C(=N/OC(=O)c2cccc([N+](=O)[O-])c2)C=CC1=O	nt	?	i	nt	7.08µM	?	31.5µM	31.5µM
Cc1nn(C)c(Nc2ccc(Br)cc2)c1Br	i	i	nt	i	3.5µM	?	5µM	8.9µM
Cc1ccccc1CSc1ccc(-c2ccc3c(c2)OCO3)nn1	i	i	i	i	i	i	nt	nt
Cn1ncc2c(NCCc3ccccc3)nc(Cl)nc21	i	nt	i	i	?	nt	25µM	i
COc1ccc(C(=O)Nc2nc(-c3cccs3)cs2)cc1	i	nt	i	i	?	i	22µM	0.0025µM
Oc1c(N=Nc2ccccn2)ccc2ccccc12	?	8.28µM	i	?	2.51µM	?	17.7µM	?
CCC(CO)Oc1cc(NCc2cccc(O)c2)c2ncn(C(C)C)c2c1 (stereo unspecified)	?	nt	nt	i	?	nt	nt	nt
COc1cccc(CNS(=O)(=O)c2cc3c(cc2C)NC(=O)CO3)c1	i	i	i	i	i	i	nt	nt
Cc1cc(Cl)ccc1NC(=O)NC1CCN(S(=O)(=O)c2ccc(F)cc2)CC1	?	?	i	i	4.47µM	nt	11.2µM	i
[O-][n+]1onc2c3cc(-c4ccccc4)nnc3ccc21	?	i	i	i	?	i	?	i
C/C(=N\NC(N)=S)C1=CCC2C3CC[C@H]4CC(O)CC[C@]4(C)C3CC[C@]12C (stereo partly specified)	nt	12µM	i	nt	?	nt	7.9µM	i
